ADAM10 inh: inhibits human ADAM10; O14672; recombinant ADAM10, EDANS/DABCYL FRET peptide cleavage, 3 h; inhibition, % at 7 µM; actives 0.62% (n = 370,000);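 active = inhibition above a per-campaign cutoff equal to the mean of compounds falling between control-based bounds plus 3 SD, cut at about 20% in these data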;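 note: 0% = DMSO wells while the 100% control is not disclosed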
Target sequence (O14672 214-748 limits assumed): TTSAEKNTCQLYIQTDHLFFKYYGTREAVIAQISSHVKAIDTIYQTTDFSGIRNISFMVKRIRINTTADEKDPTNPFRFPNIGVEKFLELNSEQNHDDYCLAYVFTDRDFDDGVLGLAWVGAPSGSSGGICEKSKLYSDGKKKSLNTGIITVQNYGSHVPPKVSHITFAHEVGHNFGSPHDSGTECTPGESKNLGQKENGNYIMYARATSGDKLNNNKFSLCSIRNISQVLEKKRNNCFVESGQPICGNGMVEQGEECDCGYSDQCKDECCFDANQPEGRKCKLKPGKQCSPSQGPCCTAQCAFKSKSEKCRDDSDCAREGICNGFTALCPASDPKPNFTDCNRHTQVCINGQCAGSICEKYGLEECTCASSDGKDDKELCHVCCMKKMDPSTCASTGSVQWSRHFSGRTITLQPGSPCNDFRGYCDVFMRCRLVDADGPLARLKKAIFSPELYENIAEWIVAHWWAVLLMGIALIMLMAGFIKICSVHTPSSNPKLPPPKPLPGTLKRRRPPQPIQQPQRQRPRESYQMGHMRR
PLCg1 inh: PLC-gamma1 (human) inhibition, primary screen. P19174. purified PLC-gamma1, fluorogenic substrate, fluorescence. inhibition, % at 12.2 µM. actives 0.84% (n = 370,000); in the data active = inhibition above about 9.5%
ADAM17 inh: inhibits human ADAM17; recombinant ADAM17, EDANS/DABCYL FRET peptide cleavage; inhibition, % at 6.95 µM; P78536; actives 0.83% (n = 370,000);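 active = inhibition above the mean of compounds lying between control limits plus 3 SD, set per campaign, cut at about 8.5% in these data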;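 note: 0% = DMSO-only wells as the low control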
PLCb3 inh: inhibitors of human phospholipase C beta3 | Q01970 | Purified PLC-beta3, fluorogenic substrate, fluorescence | inhibition, % at 12.2 µM | actives 0.18% (n = 370,000) | AID 720704; in the data active = inhibition above about 11%;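 note: 0% = median of compound wells on plate and 100% = full blocker control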
KLK7 zymogen act: activators of human kallikrein-7 zymogen; P49862; purified proKLK7, EDANS-DABCYL substrate fluorescence; 100% is mature enzyme control, 0% vehicle; activation, % at 7 µM; actives 0.9% (n = 370,000);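 active = activation above the mean of all tested compounds plus 3 SD, computed per campaign excluding outliers beyond control limits, cut at about 13% in these data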
proKLK7 act conf: confirmation of human kallikrein-7 zymogen activators. shares compounds with KLK7 zymogen act. activation, % at 7 µM. actives 68% (n = 3,200). AID 686949. purified proKLK7, EDANS-DABCYL substrate fluorescence; scaled: vehicle 0, mature enzyme 100;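 active = activation, as change over the incubation, above the mean of all tested compounds plus 3 SD, cut at about 13% in these data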
EDANS-DABCYL int: fluorescence interference counter-screen for KLK7 activators | shares compounds with KLK7 zymogen act | activation, % at 7 µM | AID 686952 | EDANS-DABCYL substrate fluorescence interference, no enzyme, 4 h; solvent 0%, active enzyme control 100% | actives 80% (n = 3,200);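 active = activation above the all-compound mean plus 3 SD, ignoring values outside control-based bounds, cut at about 4.8% in these data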;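 note: value is the 4 h activation minus the activation read at time zero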
EDANS interf: counter-screen for kallikrein-7 activators: EDANS-DABCYL interference, dose response | shares compounds with KLK7 zymogen act | EDANS-DABCYL peptide fluorescence interference, no enzyme | EC50, µM | actives 20% (n = 250) | AID 720493;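 active = compounds that raise the fluorescence signal in this interference counterscreen, with EC50 at or below 10 µM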;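 note: intact quenched peptide substrate alone read at 355 nm excitation and 520 nm emission; signal is fluorescence gain from T0 to T4 after four hours at room temperature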
An asterisk follows results filed as active; i = inactive; / = no result shown. An excerpt weighted towards active compounds, which were near 2.9% of everything screened.

SMILES | ADAM10 inh | PLCg1 inh | ADAM17 inh | PLCb3 inh | KLK7 zymogen act | proKLK7 act conf | EDANS-DABCYL int | others
COCCNC(=O)C1(C)CCN(C(=O)Cc2ccc(OC)c(OC)c2)C1 (stereo not given) | -3 | -1 | 1 | 2 | 1 | / | /
Cn1nnc(NC(=O)c2ccco2)n1 | 1 | 1 | -3 | 1 | -1 | / | /
CCOC(=O)c1cnn(-c2sc(C(=O)OCC)c(C)c2C(=O)OCC)c1N | -31 | -166 | -9 | -187 | 18* | 1 | 1
NS(=O)(=O)c1cccc(NC(=O)CCc2ccc(S(=O)(=O)N3CCOCC3)cc2)c1 | 3 | 3 | -12 | -3 | 0 | / | /
COc1ccccc1C(=O)Nc1ccc(C(=O)/C=C/c2cccs2)cc1 | 7 | 0 | 7 | -5 | -6 | / | /
CC(=O)Nc1nnc(SCC(=O)Nc2ccc(N3CCOCC3)c(Cl)c2)s1 | -1 | 0 | -2 | -5 | 0 | / | /
COc1ccc(-c2cc(C(=O)OCC(=O)N(C)C)c3ccccc3n2)cc1 | -180 | i | -55 | i | 50* | 39* | 43*
Cc1nn(-c2ccccc2)c2c1cc1c(=O)n(C)c(=O)nc-1n2-c1ccccc1F | i | -149 | -345 | -206 | 13* | 18* | 9.1* | EDANS interf=>70
Cc1cc2c3c(ccc(C)c3n1)N=CN2c1ccccc1 | -372 | i | -132 | i | 62* | 8 | 4.8*
CCc1cc(=O)oc2c3c(cc(OCC(=O)NCCCC(=O)O)c12)OC(C)(C)CC3 | i | i | i | i | 29* | 65* | 65*
CN(C)CCC(C(=O)c1ccccc1)c1cccnc1 (stereo not given) | -16 | -2 | -1 | -3 | 0 | / | /
COc1ccccc1N/N=C/c1c(CO)cnc(C)c1O | -475 | -82 | -155 | -126 | 21* | 34* | 39*
COCCNC(=O)c1onc(CSc2ccccn2)c1C(=O)NCCOC | 0 | -1 | 1 | 2 | 0 | / | /
COc1cc2c(cc1OC)C(Cc1ccc(O)cc1)NCC2 (stereo not given) | -9 | -12 | -4 | -8 | 4 | / | /
O=C(NC1CCCCN(Cc2ccc(Cl)cc2)C1=O)c1ccccn1 (stereo not given) | -1 | 2 | -1 | -1 | -1 | / | /
CC(C)(C)NC(=O)C(c1cc2ccccc2o1)n1c(-c2ccc(-c3ccccc3)cc2)nc2ccccc21 (stereo not given) | -265 | -20 | -48 | -36 | 25* | -73 | -39
COc1ccc(NC(=O)c2ccccc2)cc1NS(=O)(=O)c1ccc(F)cc1 | -2 | 0 | 0 | 3 | 0 | / | /
Cc1ccc(-c2cc(C(=O)NCc3ccco3)c3ccccc3n2)o1 | i | i | -183 | i | 18* | -11 | -2
O=C(NCc1ccc(F)cc1)c1cc(C2CCCN(C(=O)c3cccs3)C2)on1 (stereo not given) | -10 | -1 | -3 | -1 | 0 | / | /
CC(C(=O)O)N1C(=O)/C(=C/c2cccn2C)SC1=S (stereo not given) | 9 | -6 | 2 | -6 | 0 | / | /
O=C(c1ccc([N+](=O)[O-])cc1Cl)N1CCN(c2ccccn2)CC1 | -1 | 4 | -1 | -4 | -1 | / | /
CNc1nc(-c2ccccc2)c2sccc2n1 | i | -339 | -434 | -427 | 26* | 16* | 20*
Nc1ccc(-c2nc3ccc(N)cc3[nH]2)cc1 | i | i | i | i | 87* | 69* | 75*
CN1CCN(Cc2nc(Cc3ccccc3)no2)CC1c1ccccc1 (stereo not given) | -3 | 0 | -2 | -4 | 0 | / | /
CCC(=O)Nc1sc(C(=O)OC)c(C)c1C(=O)OC | 2 | 1 | -2 | 1 | 0 | / | /
SMILES | ADAM10 inh | PLCg1 inh | ADAM17 inh | PLCb3 inh | KLK7 zymogen act | proKLK7 act conf | EDANS-DABCYL int | others
CCOC(=O)c1c(NC(C)=O)sc2c(OCC(O)CNC(C)(C)C)c(Br)ccc12 (stereo not given) | -84 | -16 | -23 | -13 | 0 | / | /
CN(C)S(=O)(=O)NCCNC(=O)c1cc(OCC(F)(F)F)ccc1OCC(F)(F)F | -9 | 4 | -6 | -2 | 0 | / | /
O=C(Nc1ccon1)Nc1ccc(Cl)cc1Cl | 2 | -1 | -1 | -8 | 0 | / | /
COc1ccc2c(c1)CCc1cc(C(=O)O)sc1-2 | i | i | i | i | 56* | 59* | 67*
Cc1cc(OC(C)C(=O)NCC2CCC(C(=O)O)CC2)c2c(C)cc(=O)oc2c1 (stereo not given) | i | -186 | -163 | -242 | 13* | 12 | 12*
O=C(O)c1cc(-c2ccco2)nc2ccccc12 | i | -487 | i | i | 21* | 16* | 16*
CN(C)S(=O)(=O)c1cccc(NC(=O)c2cc3c(=O)n4ccccc4nc3s2)c1 | -58 | -20 | -12 | -21 | 0 | / | /
O=C(Nc1ccccc1C(=O)N1CCCC1)c1ccccc1 | -6 | 0 | -4 | -1 | -1 | / | /
COc1cc(/C=C2/NC(=O)N(CC(=O)Nc3cccc(C)c3)C2=O)ccc1OCC(N)=O | -26 | -24 | -9 | -31 | 146* | 50* | 54*
CCOc1ccc(NS(=O)(=O)c2ccc(OC)c(C)c2)cc1 | 13 | 8 | 3 | 2 | 0 | / | /
COc1ccc(OC)c(/C=C/C(=O)NCCc2nc3ccccc3[nH]2)c1 | i | i | -363 | i | 49* | 37* | -31 | EDANS interf=>69
N#Cc1ccc(-c2ccco2)nc1SCc1ccccc1 | -68 | -13 | -18 | -15 | -2 | / | /
Fc1ccc(CNC(=S)Nc2cccc(C(F)(F)F)c2)cc1 | 0 | -2 | 5 | 0 | 0 | / | /
O=C(O)CCCCCNS(=O)(=O)c1ccc2c3c(cccc13)C(=O)N2 | i | i | -367 | i | 63* | 61* | 69*
CN1CCN(C(=O)c2cc3nc(-c4ccco4)cc(C(F)(F)F)n3n2)CC1 | -440 | i | -146 | i | 30* | 17* | 11* | EDANS interf=>70
C[C@H](CO)N1C[C@H](C)[C@H](CN(C)S(=O)(=O)c2cn(C)cn2)Oc2ccc(NC(=O)Nc3ccc(C(F)(F)F)cc3)cc2CC1=O | 15 | 1 | 8 | 4 | 0 | / | /
c1ccc(CC2CCN(C(c3cccs3)c3nnnn3C3CCCC3)CC2)cc1 (stereo not given) | 8 | -4 | -3 | 0 | 1 | / | /
NC(=O)c1ccc(-c2ncc(-c3ccccc3)o2)cc1 | i | i | i | i | 69* | 59* | 62*

Screening data as filed in PubChem.
